We go through 39 compounds from the supplement of paper PMC9399229.

Where a name gives a salt, the structure may show the parent alone. Over roughly 1,900 compounds, “relative cell viability (CellTiter-Glo), compound plus cabozantinib, relative to the cabozantinib arm (arm median 1.05; reference not stated)” has its median near 1.1; the lowest 2% begin near 0.15. This excerpt belongs to a sample that is enriched for the lowest values.

The subject of this assay is Hep3B. Description: relative cell viability (CellTiter-Glo), compound plus cabozantinib, relative to the cabozantinib arm (arm median 1.05; reference not stated) (fraction); higher = more viable cells (less growth inhibition). As to conditions: cabozantinib 2 µM; 4 days. For orientation: In ATP-based viability assays light output follows the ATP content of the culture.
In the case of `COc1ccc(-c2ccc3c(N4CCOCC4)nc(N4C[C@@H](C)O[C@@H](C)C4)nc3n2)cc1CO`, the relative cell viability was 0.773. Then `COc1nc(N)nc2c1ncn2[C@@H]1O[C@H](CO)[C@@H](O)[C@@H]1O` [Nelarabine], with 1.17. Then `CNc1ncnc2c1ncn2[C@@H]1O[C@H](CO)[C@@H](O)[C@H]1O` [N6-methyladenosine (m6A)], with 1.21; and `COc1ccc(C[C@H](N)C(=O)N[C@H]2[C@@H](O)[C@H](n3cnc4c(N(C)C)ncnc43)O[C@@H]2CO)cc1` [Puromycin 2HCl], with 0.0197; and `S=C(NCc1ccc2c(c1)OCO2)N1CCN(c2ncnc3c2oc2ccccc23)CC1` [Amuvatinib (MP-470)], with 1.03. Next, `C=CC(=O)Nc1cccc(Sc2nc(Nc3ccc(N4CCN(C)CC4)cc3)ncc2Cl)c1`: 0.747. `C=CCn1c(=O)c2cnc(Nc3ccc(N4CCN(C)CC4)cc3)nc2n1-c1cccc(C(C)(C)O)n1`: the relative cell viability worked out at 0.144. Then `Cc1cnc(Nc2ccc(N3CCN(C)CC3)cc2)nc1Nc1cccc(S(=O)(=O)NC(C)(C)C)c1`, with 0.281; and `C=CC(=O)Nc1ccc2ncnc(Nc3ccc(OCc4cccc(F)c4)c(Cl)c3)c2c1`, with 0.775; and `CCCc1ccc(OCC(=O)N(Cc2nc(-c3cccnc3)no2)C(C)C)cc1`, with 1.16. Then `C#C[C@]1(O)CC[C@H]2[C@@H]3CCC4=CC(=O)CC[C@@H]4[C@H]3CC[C@@]21C` [Norethindrone], with 1.06; and `CC1(C)S[C@@H]2[C@H](NC(=O)[C@H](N)c3ccccc3)C(=O)N2[C@H]1C(=O)O` [Ampicillin Trihydrate], with 1.08.

`CC1(C)S[C@@H]2[C@H](NC(=O)[C@H](N)c3ccccc3)C(=O)N2[C@H]1C(=O)O` [Ampicillin sodium]: the relative cell viability worked out at 1.16. Consider `O=C(/C=C/c1ccc(CN(CCO)CCc2c[nH]c3ccccc23)cc1)NO` [LAQ824 (Dacinostat)], for which the relative cell viability was 0.11. Next, `OCc1c[nH]c2ccccc12` [Indole-3-carbinol]: 1.11. Next, `O=C(O)CCCc1c[nH]c2ccccc12` [3-Indolebutyric acid (IBA)]: 1.07; `OC[C@H]1O[C@H](O[C@]2(CCl)O[C@H](CCl)[C@@H](O)[C@@H]2O)[C@H](O)[C@@H](O)[C@H]1Cl` [Sucralose]: 1.05; `CN1CCC(CNc2ccc3ncc(-c4cccc(OC(F)(F)F)c4)n3n2)CC1` [SGI-1776 free base]: 0.976. Then `COc1cccc2c1c(O)c(C(=O)N(C)c1ccc(C(F)(F)F)cc1)c(=O)n2C` [Tasquinimod], with 1.19; and `Cc1cccc(-c2nn3c(c2-c2ccnc4ccc(C(N)=O)cc24)CCC3)n1`, with 0.91. As for `CC(=O)OCOC(=O)CN(CC(=O)OCOC(C)=O)c1ccccc1OCCOc1ccccc1N(CC(=O)OCOC(C)=O)CC(=O)OCOC(C)=O`, the relative cell viability came out at 1.22.

As for `CCc1cc(Nc2nccc(-c3c(-c4ccc(OC)c(C(=O)Nc5c(F)cccc5F)c4)nc4ccccn34)n2)c(OC)cc1N1CCC(N2CCN(S(C)(=O)=O)CC2)CC1`, the relative cell viability was found to be 1.32.

For the compound `CCOC(=O)C1=C(N)Oc2ccc(Br)cc2C1C(C#N)C(=O)OCC` (centres undefined), the relative cell viability worked out at 1.02. Next, `CC(C(=O)O)c1ccc(C(=O)c2cccs2)cc1` (centres undefined) [Suprofen]: 1.11. Next, `COc1ccc(C[C@H](NC(=O)[C@H](C)NC(=O)CN2CCOCC2)C(=O)N[C@@H](Cc2ccccc2)C(=O)[C@@]2(C)CO2)cc1`: 0.23; `O=C(O)c1cc(C(F)(F)F)ccc1N1CC[C@H](OCc2ccccn2)C1`: 0.958; `CCN1C[C@H](C)n2c(c(O)c3c(=O)n(Cc4ccc(F)c(Cl)c4)nc(C(=O)NC)c32)C1=O`: 1.14. Then `Cc1cccc(C)c1NC(=O)C1CCCCN1C` (centres undefined) [Mepivacaine HCl], with 1.03.

On to `COc1ccc(S(=O)(=O)N(CCO)c2ccccc2CN(C)C/C=C/c2ccc(Cl)cc2)cc1` [KN-93 Phosphate], for which the relative cell viability was 1.14. Next, `CC(C)C(=O)Oc1ccc(CO)cc1[C@H](CCN(C(C)C)C(C)C)c1ccccc1` [Fesoterodine Fumarate]: 1.1; `C[C@@H](CN1CC(=O)NC(=O)C1)N1CC(=O)NC(=O)C1` [Dexrazoxane HCl (ICRF-187, ADR-529)]: 1.1. Then `CN1CCN(CCOc2cc(OC3CCOCC3)c3c(Nc4c(Cl)ccc5c4OCO5)ncnc3c2)CC1` [Saracatinib (AZD0530)], with 1.09; and `Cn1cc(/C=C2\C(=O)Nc3cccnc32)c2ccccc21`, with 1; and `CC(=O)S[C@@H]1CC2=CC(=O)CC[C@]2(C)[C@H]2CC[C@@]3(C)[C@@H](CC[C@@]34CCC(=O)O4)[C@H]12` [Spironolactone], with 1.1. As for `Cn1c(=O)c2c(ncn2CC(O)CO)n(C)c1=O` (centres undefined) [Dyphylline], the relative cell viability turned out to be 1.22. Then `COc1cc(F)c(F)c(Nc2ccc(I)cc2F)c1NS(=O)(=O)C1(C[C@H](O)CO)CC1` [Refametinib (RDEA119, Bay 86-9766)], with 0.196; and `Cn1c(=O)c(F)c(Nc2ccc(I)cc2F)c2c(=O)n(C[C@@H](O)CO)cnc21`, with 0.14; and `CC1=C(C(=O)OC2CCCCC2)C(c2ccc([N+](=O)[O-])cc2)C2=C(CC(C)(C)CC2=O)N1` (centres undefined), with 1.31. Next, `Cc1c(OCC(F)(F)F)ccnc1C[S+]([O-])c1nc2ccccc2[nH]1` (centres undefined) [Lansoprazole]: 1.2.
